The list is not random: actives were taken first. Their share in the collection is about 1.6%.
KCNQ2 enhance = enhances the rat KCNQ2 potassium channel; 0.54% of 310,000 active; B-score at 10 µM; O88943; AID 2239; CHO-K1 KCNQ2, FluxOR thallium flux fluorescence; hits give high values;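 active means fluorescence ratio B-score at least 3 SD of library B-scores, with initial fluorescence B-score within 3 of them, cut at about 5.3 in these data; same plate scores as AID 2156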;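 further: B-score of peak minus minimum over baseline fluorescence ratio after K+ and Tl+ stimulus; positive B-score means potentiation of KCNQ2 with more thallium influx and brighter signal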
Target sequence (O88943 whole entry, looked up): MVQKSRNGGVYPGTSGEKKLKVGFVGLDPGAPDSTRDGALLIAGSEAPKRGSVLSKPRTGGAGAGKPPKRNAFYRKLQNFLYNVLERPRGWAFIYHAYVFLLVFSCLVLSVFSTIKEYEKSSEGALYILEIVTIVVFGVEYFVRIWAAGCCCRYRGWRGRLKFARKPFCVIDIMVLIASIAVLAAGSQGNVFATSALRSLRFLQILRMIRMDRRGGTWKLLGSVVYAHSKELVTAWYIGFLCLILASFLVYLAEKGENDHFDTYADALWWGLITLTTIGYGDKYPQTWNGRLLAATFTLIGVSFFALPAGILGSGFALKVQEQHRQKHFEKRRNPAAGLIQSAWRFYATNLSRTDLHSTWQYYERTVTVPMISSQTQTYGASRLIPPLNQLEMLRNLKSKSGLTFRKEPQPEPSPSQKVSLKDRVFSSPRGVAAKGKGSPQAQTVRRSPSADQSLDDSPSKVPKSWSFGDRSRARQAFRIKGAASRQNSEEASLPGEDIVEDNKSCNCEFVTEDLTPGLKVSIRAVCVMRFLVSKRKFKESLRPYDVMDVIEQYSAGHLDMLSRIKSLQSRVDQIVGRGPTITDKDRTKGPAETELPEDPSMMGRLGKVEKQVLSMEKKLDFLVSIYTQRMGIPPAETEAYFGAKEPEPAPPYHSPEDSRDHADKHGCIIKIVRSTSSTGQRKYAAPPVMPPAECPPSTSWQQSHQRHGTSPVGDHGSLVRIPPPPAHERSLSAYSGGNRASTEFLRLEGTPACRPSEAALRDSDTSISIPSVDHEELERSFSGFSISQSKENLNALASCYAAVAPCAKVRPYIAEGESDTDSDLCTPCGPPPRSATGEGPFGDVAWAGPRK
KCNQ2 inh = blocks the rat KCNQ2 potassium channel; O88943; CHO-K1 KCNQ2, FluxOR thallium flux, 20 min; hits give low values; B-score at 10 µM; 1.1% of 310,000 active;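 active means fluorescence ratio B-score at most minus 3 library SDs, with starting brightness B-score within 2 library SDs, cut at about -5.5 in these data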
An asterisk follows results filed as active; i = inactive; . = no result given.

SMILES	KCNQ2 enhance	KCNQ2 inh
Cn1c(=O)c(/C=C/c2ccc(F)cc2)nc2ccccc21	-5.9	-5.9*
CC1CCCN(C(=O)Cc2cccc3ccccc23)C1 (stereo not drawn)	2	i
Cc1cc2ncn(C(=O)c3c(-c4ccccc4Cl)noc3C)c2cc1C	.	i
COc1ccc(C)cc1Nc1n[n+](-c2ccccc2)c(-c2ccc(C(=O)O)cc2)s1	0.64	i
CCCCCCNS(=O)(=O)c1ccc(NC(=O)C2CCCO2)cc1 (stereo not drawn)	1.1	i
N=C1C(c2ccccc2)=C(O)CN1c1cccc(O)c1	.	i
Cc1nnsc1C(=O)NNC(=O)c1cccc2ccccc12	0.98	i
C/C(=N\NC(=O)c1cc(-c2ccc(C)s2)[nH]n1)c1ccncc1	0.66	i
CCN(Cc1ccncc1)C(=O)c1cc(Br)cc(Br)c1O	1.4	i
CC(=O)Nc1cccc(-c2nc3ccccc3[nH]2)c1	1.6	i
Clc1ccc(-n2cnnn2)cc1	0.78	i
O=C(CCCC(=O)OCC(Cl)=C(Cl)Cl)Nc1ccc(F)cc1	9.2*	i
COC(=O)c1ccc(C(=O)OC)c(NC(=S)N2CCN(c3cccc(Cl)c3)CC2)c1	0.62	i
Cc1ccc(O)c(Nc2c3ccccc3nc3ccccc23)c1	-5.6	-5.6*
O=C(c1ccc(-n2cncn2)c([N+](=O)[O-])c1)N1CCN(S(=O)(=O)c2cccc(F)c2)CC1	0.07	i
Cc1ccc2nc(-c3ccc(N4C(=O)CC(N5CCN(CCO)CC5)C4=O)cc3)sc2c1 (stereo not drawn)	-6.3	-6.3*
Cc1ccccc1NC(=O)CSc1ccsc1[N+](=O)[O-]	1.6	i
CNS(=O)(=O)c1ccc2ccccc2c1	.	i
O=C(CSc1nc(O)cc(=O)[nH]1)N1CCCc2ccccc21	0.47	i
CCN(CCNC(=O)c1ccc(C#N)cc1)c1cccc(C)c1	.	i
COc1ccc2c(C)cc(N3CCN(Cc4ccccc4)CC3)nc2c1	.	i
Cc1nc(N2CCN(c3ccccc3)CC2)nc2c1C(=O)CC(C)C2 (stereo not drawn)	.	i
COc1cc2cc3c(N)c(C(=O)Nc4sc(C)c(C)c4C#N)sc3nc2cc1OC	.	i
CCOc1cc(NC(=S)NCCc2ccccc2)c(OCC)cc1NC(C)=O	.	i
COc1ccc(/C=N/n2c(-c3ccccc3)n[nH]c2=S)cc1	.	i
SMILES	KCNQ2 enhance	KCNQ2 inh
COC(=O)c1ccc(COc2ccccc2/C=C(\C#N)C(=O)Nc2ccc(C)cc2C)cc1	.	i
COc1ccc(N=C2S/C(=C\c3ccc(Cl)c([N+](=O)[O-])c3)C(=O)N2CCN(C)C)cc1	-5.6	-5.6*
CCOC(=O)c1c(NC(NC(C)=O)C(Cl)(Cl)Cl)sc2c1CCCC2 (stereo not drawn)	-6.5	-6.5*
CCCCn1cnc2sc(-c3ccccc3)cc2c1=O	0.71	i
Cc1ccc(OCC(=O)N2N=C(c3ccc(Cl)cc3)CC2c2ccco2)c([N+](=O)[O-])n1 (stereo not drawn)	-8.3	-8.3*
CCOc1ccc(CN(C)CC(=O)Nc2ccc([N+](=O)[O-])cc2Cl)cc1	.	i
C=CCOc1ccc(C(=O)n2cc(C(=O)OC)c3ccccc32)cc1	-6.2	-6.2*
CC(NC(=O)COc1ccccc1F)C1CC2CCC1C2 (stereo not drawn)	-6	-6*
C=CCN1CCN(C(=O)c2ccc3c(c2)OCO3)CC1	0.29	i
O=C(NCCC1=CCCCC1)Nc1ccc2nsnc2c1	2.5	i
CCC(C)n1c(=S)[nH]c2c(sc3ccc([N+](=O)[O-])cc32)c1=O (stereo not drawn)	25*	i
COc1ccc(-c2cc3nc(C)cc(N4CC(C)CC(C)C4)n3n2)cc1 (stereo not drawn)	-6	-6*
CC1CC2(CCCCC2)Nc2ccc3ccccc3c21 (stereo not drawn)	.	i
CC(C)(C)[C@H]1C=C(C(=O)O)O[C@@H](OCc2ccc(CO)cc2)C1	0.46	i
CCN(CC)CCCNC(=O)c1ccc(N2CCCCC2)c(NS(=O)(=O)c2ccc(C)cc2)c1	.	i
CCc1ccc(OCCNC(=O)c2ccccc2SCc2ccccc2)cc1	.	i
C/C(=N\NC(=O)c1ccccc1O)c1ccc(NC(=O)Cc2ccccc2)cc1	0.97	i
CC1(C)CC2(CCO1)C(Nc1ccccc1)=NC(=S)N2CC(N)=O (stereo not drawn)	.	i
FC(F)(F)c1cc(C(F)(F)F)c2ccc(N3CCN(c4ccc(Cl)cc4)CC3)nc2n1	1.8	i
COc1ccc(NC(=O)/C(Cl)=C(/Cl)S(=O)(=O)Cc2ccccc2)cn1	5.5*	i
CCO/C(C)=N/n1c2nc3ccccc3nc2c2c(=O)n(Cc3ccccc3Cl)c(C)nc21	-8.4	-8.4*
O=C(O)C1CCCN1S(=O)(=O)c1cccc2nsnc12 (stereo not drawn)	0.03	i
O=C(N[C@H](C(=O)O)c1ccccc1)C1CCC(Cn2nnc3ccccc3c2=O)CC1 (stereo partly drawn)	.	i
Cc1ccccc1Nc1nc(N)nc(COC(=O)CC2CC3CCC2C3)n1 (stereo not drawn)	20*	i
COc1ccc(NC(=O)CC2Oc3ccccc3NC2=O)c(OC)c1 (stereo not drawn)	.	i
SMILES	KCNQ2 enhance	KCNQ2 inh
COc1cccc(Nc2nc(NCCO)c3ccccc3n2)c1	.	i
Cc1ccc(-c2nnn(CC(=O)N(CCN3CCOCC3)C(C(=O)NC(C)(C)C)c3ccc(C)o3)n2)cc1 (stereo not drawn)	-6	-6*
Cc1ccc(-c2cc(C(=O)NC3=NCCS3)c3cc(Br)ccc3n2)o1	-6.3	-6.3*
Cc1ccccc1CC1(CO)CCCN(C(=O)c2cc(Cl)ccc2F)C1 (stereo not drawn)	0.43	i
O=C(Cn1ncc2c3ccccc3n(Cc3ccccc3)c2c1=O)N1CCN(c2ncccn2)CC1	4.7	i
Cc1c(C(=O)NCC2CCCO2)oc2ccc(Br)cc12 (stereo not drawn)	.	i
CC1CCCN(S(=O)(=O)CCNC(=O)c2ccccc2)C1 (stereo not drawn)	0.77	i
COc1ccccc1C(=O)NC(=S)Nc1cccc2cc(O)ccc12	-7.9	-7.9*
NCCOc1ccc(C23CC4CC(CC(C4)C2)C3)cc1	.	i
O=C(Cn1cc(S(=O)(=O)Cc2ccc([N+](=O)[O-])cc2)c2ccccc21)N1CCOCC1	0.31	i
CCC1=NN(C(=O)c2ccc([N+](=O)[O-])cc2)C(O)(c2ccccc2)C1 (stereo not drawn)	2.1	i
Cc1nn(Cc2ccc(C(=O)N3c4ccc(F)cc4CCC3C)o2)c(C)c1Br (stereo not drawn)	-7.6	-7.6*
CC(=O)O[C@H]1CC[C@]2(C)[C@H]3CC=C4[C@@H]5[C@@H](C)[C@H](C)CC[C@]5(C(=O)O)CC[C@@]4(C)[C@]3(C)CC[C@H]2C1(C)C	1	i
COc1ccc(NC(=O)/C(=C\c2cc(OC)c(OC)cc2[N+](=O)[O-])NC(=O)c2ccccc2)cc1	-7.2	-7.2*
Cn1c(CC(=O)Nc2ccccc2)c(Sc2ccccc2)c2ccccc21	-6.2	-6.2*
CCOc1cc(CNCCCN2CCOCC2)cc(Br)c1OCc1ccccc1Cl	-5.9	-5.9*
COc1ccc(CCC(C)NCc2ccc(Cl)c(Cl)c2)cc1 (stereo not drawn)	.	i
Cc1ccc(NC(=O)[C@H](Cc2ccccc2)NC(=O)[C@@H]2Cc3ccccc3CN2)c(C)c1	.	i
CC1CN(C(=O)COC(=O)c2ccc(N(C)C)cc2)CC(C)O1 (stereo not drawn)	0.58	i
C=CCOc1ccccc1CNCCc1ccc(S(N)(=O)=O)cc1	.	i
O=C(NC(=S)Nc1ccccc1Br)C1CCC1	.	i
Fc1ccc(CSc2nnc(-c3ccccn3)o2)cc1	0.9	i
